# DT40 TDP1 no CPT = qHTS for Inhibitors of human tyrosyl-DNA phosphodiesterase 1 (TDP1): qHTS in cells in absence of CPT | DT40 Tdp1-/- hTDP1 cells, no CPT, ATP luminescence, 48 h | Potency, µM (series often up to 46.2 µM), inactives show at the top dose activity change, negative = growth inhibition, most hits filed as inhibitors | 420,000 tested, 15% active; note: potency is the fitted concentration of half-maximal effect; nearly all actives have a fitted effect of over 55% in size
#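 Chicken DT40 Tdp1-/- cells stably complemented with human TDP1 were seeded at 400 cells/well with DMSO in place of 20 nM camptothecin. After compound pinning, cells grew at least 48 hr at 37 °C; viability read by CellTiter-Glo luminescence.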
# DT40 TDP1 CPT = qHTS for Inhibitors of human tyrosyl-DNA phosphodiesterase 1 (TDP1): qHTS in cells in presence of CPT; Potency, µM (series often up to 46.2 µM), without a hit: at the top dose activity change, negative = growth inhibition, most hits filed as inhibitors; chicken DT40 Tdp1-/-;hTDP1 cells + 20 nM CPT, ATP luminescence, 48 h; 420,000 tested, 12% active; AID 686979, 2013; note: potency is the fitted concentration of half-maximal effect; nearly all actives have a fitted effect of over 55% in size
#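 Chicken DT40 Tdp1-/- cells stably complemented with human TDP1 were seeded at 400 cells/well in medium containing 20 nM camptothecin, exposed to pin-transferred compounds, and grown at 37 °C for at least 48 hr. Viability was read as ATP luminescence.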
# IL-1B inflam inh = qHTS for Inhibitors of Inflammasome Signaling: IL-1-beta AlphaLISA Primary Screen. THP-1 LPS/ATP IL-1B secretion, AlphaLISA, 16 h; stronger effect = lower value. activity change, % at 57.5 µM. 360,000 tested, 4.7% active. AID 743279, 2014; in the data active = activity change below about -50%; inconclusive = mostly about -30% to -49%
#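 Secreted IL-1B measured by AlphaLISA bead assay after 16 h compound exposure of THP-1 cells; compounds (final up to 57.5 uM) added 1 h before LPS (250 ng/mL) and ATP (1.25 mM) stimulation; lower signal means less secretion.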
# HT1080NT lethal = qHTS for induction of synthetic lethality in tumor cells producing 2HG: qHTS for the HT-1080-NT fibrosarcoma cell line | HT-1080-NT fibrosarcoma viability, CellTiter-Glo ATP luminescence, 48 h | Potency, µM (series often up to 46.1 µM), for the others: at the highest dose activity, negative = less viability, usual class: cytotoxic | 360,000 tested, 1.6% active;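 note: NT is the 2HG producing partner of a matched IDH1 knockdown line; potency is the fitted concentration of half-maximal effect; 0% = DMSO-treated cells and -100% = media-only wells without cells; nearly all actives have a fitted effect of over 55% in size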
#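 HT-1080-NT; 750 cells/well; 5% FBS RPMI; 48 h compound, 37 degrees C; CellTiter-Glo luminescence; curve fitting and curve-class assignment.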
# HT1080 IDH1KD tx = qHTS for induction of synthetic lethality in tumor cells producing 2HG: qHTS for the HT-1080-IDH1KD cell line; HT-1080 IDH1 knockdown viability, ATP luminescence, 48 h; Potency, µM (top dose mostly 46.1 µM), for the others: at the highest dose activity, negative = toxicity, actives largely listed as cytotoxic; 360,000 tested, 2% active; AID 686971, 2013;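 note: potency is the fitted concentration of half-maximal effect; 0% = DMSO wells and -100% = cell-free medium wells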
#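 Using the IDH1-knockdown HT-1080 line run in the same batch and compound series as the NT line, viability after 48 h at 37 °C was determined by CellTiter-Glo luminescence and expressed as % activity.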
# * = called active by the depositor; i = inactive; ? = inconclusive; / = no result given; [ ] = remark or other dose. Hits are enriched below; roughly 19% of the tested compounds scored in any of these assays. Unless noted, calls come from the whole dose curve; as a rule, active = well fitted curve in the direction sought with a large enough effect; inconclusive = small, poorly fitted or top-dose-only effect, or another doubt; inactive = no such curve, though single readings can be large; an effect the other way counts as inactive or inconclusive. Unless noted, % is set by controls: 0 for no effect and ±100 for the full control effect.
SMILES,DT40 TDP1 no CPT,DT40 TDP1 CPT,IL-1B inflam inh,HT1080NT lethal,HT1080 IDH1KD tx
S=c1[nH]nc(-c2cccc3ccccc23)n1-c1cccnc1,-11%,12%,24,4%,16%
COc1ccc(Cn2c(CO)cnc2SCC(=O)Nc2cccc(NC(C)=O)c2)cc1,8%,-25%,2,-1%,-1%
O=C(Oc1ccccc1)N1CCC2(CCCN(c3ncccn3)C2)CC1,18µM*,-25%,/,/,/
COc1ccc(NC2CCCN(C(=O)c3cc(C)nc4cc(F)ccc34)C2)cc1 (centres undefined),-1%,-15%,12,-1%,15%
NC(=S)n1[nH]c(-c2ccc([N+](=O)[O-])cc2)c(N=Nc2cccc([N+](=O)[O-])c2)c1=O,?,?,36,1.5µM*,0.82µM*
Cc1c(Cl)cccc1NC(=O)CSc1nc(=O)n(Cc2cccnc2)c2c1CCC2,-11%,-20%,/,/,/
C=CCn1c(=N)n(CC(=O)OCC)c2ccccc21,14%,-4%,26,6%,15%
Cc1ccc(NC(=O)c2cnc(SCC(=O)NCC3CCCO3)n(C)c2=O)cc1C (centres undefined),23µM*,21µM*,-98*,15%,10%
O=C(Nc1ccc(F)cc1)Nc1csc2ccccc12,23µM*,23µM*,/,?,?
Cn1c2ccccc2c2cnn(CC(=O)N3CCN(c4cccc(C(F)(F)F)c4)CC3)c(=O)c21,-4%,2%,/,/,/
Cc1cc(NC(=O)C(C)(C)C)cc(-c2nc3ncccc3o2)c1O,?,-24%,/,/,/
CCN(CC)c1ccc(/C=N/NC(=O)c2ccc(Br)o2)cc1,?,?,?,-30%,?
CCCCN1C(=O)C(CC(=O)NCc2ccco2)CC(C(=O)N2CCOCC2)=C1C (centres undefined),19%,2%,13,12%,9%
Cc1sc2nc(C(C)C)nc(SCC(=O)NC3CC3)c2c1C,16µM*,16µM*,5,2%,1%
O=S(=O)(c1cnc(Cl)c(Cl)c1)N1CCCc2ccccc21,16µM*,18µM*,-101*,?,?
CCC(C)(C)NC(=O)c1ccc2c(c1)N(CC(=O)NC1CCCC1)C(=O)C(C)(C)O2,-3%,5%,-10,12%,8%
Cc1cccc(CN(CC(=O)N/N=C/c2cccs2)S(=O)(=O)c2ccc(Cl)cc2)c1,29µM*,?,-11,-23%,?
O=C(O)COc1ccc(/C=C/C(=O)c2ccc(C3CCCCC3)cc2)cc1,18µM*,?,-101*,?,?
CC(=O)Nc1ccc(C=NNC(=O)c2ccc(NS(=O)(=O)c3cccs3)cc2)cc1,2%,-10%,7,-2%,-1%
CCN(c1ccccc1)S(=O)(=O)c1ccc2c(c1)OCCO2,?,16µM*,55,5%,-1%
CC1CCc2onc(C(=O)NCc3ccco3)c2C1 (centres undefined),?,?,3,18µM*,13µM*
COc1cc(O)c(C(CCN2CCN(c3ccccc3)CC2)c2ccc3c(c2)OCO3)c(OC)c1 (centres undefined),16µM*,23µM*,?,-15%,-24%
Cc1ccc(NC(=O)C2CCN(c3nnc(-n4cccc4)s3)CC2)cc1Cl,-15%,-13%,/,/,/
Cc1ccc(-c2nc3ccccc3c(C(=O)NCc3cccs3)c2C)cc1,?,21µM*,-8,-10%,-10%
Cc1nc(-c2ccc(Cl)cc2)oc1COC(C)(C)C(=O)O,-12%,-3%,/,/,/
SMILES,DT40 TDP1 no CPT,DT40 TDP1 CPT,IL-1B inflam inh,HT1080NT lethal,HT1080 IDH1KD tx
Cc1cccn2c(=O)c(/C=C(\C#N)c3nc4ccccc4n3C)c(Oc3ccc(Cl)cc3)nc12,8.2µM*,?,/,/,/
Cc1ccc(OCCCNCCO)c(Br)c1,4.6µM*,4.6µM*,-60*,?,21µM*
CC(=O)NC(C)(c1ccccc1)c1nc(-c2cccc3cccnc23)cs1 (centres undefined),15µM*,21µM*,0,1%,16%
COc1ccc(N(CC(=O)Nc2cc(Cl)ccc2C)S(=O)(=O)c2c(C)n[nH]c2C)cc1,5.2µM*,4.1µM*,-10,?,?
CCN1CCN(c2ncnc3sc(C)c(-c4ccccc4)c23)CC1,?,-21%,-5,-17%,0%
CCOC(=O)[C@]12CCC=C1N(Cc1ccc(Cl)cc1Cl)C(=O)[C@H](CC(=O)N1CCCC1)C2,15µM*,16µM*,-19,1%,-21%
COc1ccc(-c2cccc3c2OC(CNC(=O)c2ccccc2-n2cccn2)C3)nn1 (centres undefined),?,-15%[9.04 µM],/,/,/
CC(=O)Nc1nonc1-c1nnc(SCC(=O)Nc2cc(C)cc(C)c2)n1C,?,-24%,/,/,/
COCCNC(=O)CSc1nc2cc3c(cc2c(=O)n1CCCCCC(=O)NCCc1ccc(OC)c(OC)c1)OCO3,-10%,9%,/,/,/
CC(C)NC(=O)CSc1ccccc1C(=O)N1CCN(S(=O)(=O)Cc2ccccc2)CC1,-6%,-19%,-2,1%,-1%
CCc1ccc2[nH]c(=O)c(CN(CCN(C)C)C(=O)Nc3ccccc3)cc2c1,?,?,-59*,?,?
COc1ccc(C/C(C)=N/NC(=S)Nc2ccccc2)cc1,?,?,-7,-7%,-9%
Cc1ccc(-c2ccc(C(=O)NCc3ccccc3)o2)c2ccccc12,?,23µM*,-22,-1%,-6%
COc1ccc(C(=O)/C=C/Nc2cc(C)ccn2)cc1,-26%,-13%,-22,-19%,?
Clc1ccc(Cn2c(CN3CCCC3)nc3ccccc32)cc1,7.2µM*,?,/,/,/
COc1ccc(CNc2nc(C)c([N+](=O)[O-])c(C)c2C#N)cc1,?,18µM*,-12,-1%,-12%
O=C(N/N=C/c1cccc(O)c1)c1cc(C2CC2)nc2ccccc12,?,?,49,-29%,?
CCOC(=O)c1cccc(NC(=O)CCn2cccc2)c1,-26%,-11%,-15,2%,-2%
O=C(CCN1CCCCCC1)c1ccccc1,3.7µM*,3.3µM*,-3,12%,3%
CC(C)Oc1ccc(C(=O)Nc2ccccc2N2CCOCC2)cc1,-15%,4%,3,-4%,-9%
